Laboratory results from the supplement of paper PMC6555819.

Assays:
Assay in all cases: PBM binding z-score (relative to random genomic background probes); higher = stronger binding; sequences stand for … in GC…GCGATTGACAGCGTAGAATGAAGG
[1] = test system: FXR:RXRa (NR concentration 270 nM, RXRa partner concentration 90 nM)
Outline: (§1)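 Custom Agilent 4×180K protein-binding microarrays carried double-stranded probes, each with a 34-nt variable region. These regions held direct-repeat seeds, single-nucleotide variants, half-site ablations and random human genomic background sequences. Ligand-free nuclear receptor dimers were incubated on the arrays for 1 h, antibodies against each partner (one per run) detected binding, and scanned fluorescence was regression-normalized. Binding z-scores take the random background probes as reference.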

[2] = test system: LXRa:RXRa (NR concentration 270 nM, RXRa partner concentration 90 nM)
Outline: as §1

[3] = test system: LXRa homodimer (NR concentration 270 nM)
Outline: as §1

[4] = test system: LXRb:RXRa (NR concentration 270 nM, RXRa partner concentration 90 nM)
Outline: as §1

[5] = test system: LXRb homodimer (NR concentration 270 nM)
Outline: as §1

[6] = test system: PPARa:RXRa (NR concentration 270 nM, RXRa partner concentration 90 nM)
Outline: as §1

[7] = test system: PPARg:RXRa (NR concentration 180 nM, RXRa partner concentration 90 nM)
Outline: as §1

[8] = test system: PPARg:RXRa 270nM:90nM, anti-RXR (NR concentration 270 nM, RXRa partner concentration 90 nM)
Outline: as §1

[9] = test system: PPARg:RXRa 30nM:10nM, anti-RXR (NR concentration 30 nM, RXRa partner concentration 10 nM)
Outline: as §1

[10] = test system: PPARg:RXRa 90nM:30nM, anti-RXR (NR concentration 90 nM, RXRa partner concentration 30 nM)
Outline: as §1

[11] = test system: PPARg:RXRa DBDmut IVT, anti-RXR (DBD mutation: RXRa K156A/R161A, NR concentration 270 nM, RXRa partner concentration 90 nM)
Outline: as §1

[12] = test system: PPARg:RXRa IVT, anti-PPARg (NR concentration 270 nM, RXRa partner concentration 90 nM)
Outline: as §1

[13] = test system: PPARg DBDmut:RXRa IVT, anti-PPARg (DBD mutation: PPARg1 K132A/R137A, NR concentration 270 nM, RXRa partner concentration 90 nM)
Outline: as §1

[14] = test system: PPARg DBDmut IVT, anti-PPARg (DBD mutation: PPARg1 K132A/R137A, NR concentration 270 nM)
Outline: as §1

[15] = test system: PPARg homodimer (NR concentration 180 nM)
Outline: as §1

[16] = test system: PXR:RXRa (NR concentration 270 nM, RXRa partner concentration 90 nM)
Outline: as §1

[17] = test system: PXR homodimer (NR concentration 270 nM)
Outline: as §1

[18] = test system: RARa:RXR (NR concentration 270 nM, RXRa partner concentration 90 nM)
Outline: as §1

[19] = test system: RARa homodimer (NR concentration 270 nM)
Outline: as §1

[20] = test system: RARb:RXRa (NR concentration 270 nM, RXRa partner concentration 90 nM)
Outline: as §1

| Sequence | PBM binding z-score [1] | PBM binding z-score [2] | PBM binding z-score [3] | PBM binding z-score [4] | PBM binding z-score [5] | PBM binding z-score [6] | PBM binding z-score [7] | PBM binding z-score [8] | PBM binding z-score [9] | PBM binding z-score [10] | PBM binding z-score [11] | PBM binding z-score [12] | PBM binding z-score [13] | PBM binding z-score [14] | PBM binding z-score [15] | PBM binding z-score [16] | PBM binding z-score [17] | PBM binding z-score [18] | PBM binding z-score [19] | PBM binding z-score [20] |
| --- | --- | --- | --- | --- | --- | --- | --- | --- | --- | --- | --- | --- | --- | --- | --- | --- | --- | --- | --- | --- |
| TAGCCTAGGTCATGCGGGCCATTATAGTGTCGGC | 4.23 | 3.27 | 0.473 | 1.96 | -0.482 | 3.6 | 2.62 | 2.47 | 0.148 | 1.56 | 2.07 | 2.84 | 0.0501 | -0.158 | 0.864 | 1.97 | 0.0749 | 2.7 | -0.379 | 3.69 |
| GCTGCTAGCTCAACTGATGGTCAGCTAAAGCTCG | -0.673 | -0.959 | -0.842 | -1.01 | -1.05 | -1.23 | -0.747 | -1.13 | -1.24 | -1.15 | -0.64 | -0.817 | -1.66 | -1.33 | -1.88 | -0.933 | -1.77 | -1.22 | -1.08 | -0.407 |
| CCAGACAGGTGAAAGCTAACTCAGTCTGGTACGC | -0.364 | -0.206 | -0.559 | -0.0941 | -0.593 | 0.302 | 0.368 | -0.0659 | -0.35 | -0.285 | 1.15 | 0.32 | -0.519 | -0.546 | -0.106 | -0.352 | -0.314 | -0.197 | -0.137 | 0.542 |
| AGAAGGAGGTTACCAAAGATCAGGGAAACGCTTG | 0.978 | 5.85 | 0.0257 | 2.9 | 0.368 | 2.79 | 1.84 | 2.1 | 0.736 | 1.37 | 2.51 | 2.63 | 0.699 | 0.604 | 0.719 | 1.25 | 0.551 | 1.46 | 0.412 | 1.89 |
| CCGAGTGGGGCAAGGTTACCATAACGCACAGCCA | 0.236 | 0.965 | -0.227 | 0.664 | -0.711 | 1.78 | 2.73 | 2.77 | 0.815 | 2.3 | 1.75 | 3.14 | -0.586 | -0.492 | 0.921 | 0.439 | 0.123 | 1.16 | -0.144 | 1.4 |
| AGAATGACGTTATTAAGATCAGGGAATTGCGGTC | -0.71 | -0.589 | -0.146 | -0.6 | -0.12 | -0.251 | 0.405 | 0.0531 | -0.0762 | 0.151 | -0.6 | -0.306 | 0.0629 | 0.222 | -0.803 | -0.327 | -0.378 | -0.472 | -0.0308 | -0.451 |
| GCTCGGAGGACCAGGTCAGAGCTTTGTCCGTAGA | 0.0133 | -0.0636 | -0.562 | -0.241 | -1.47 | 0.776 | -0.725 | -0.204 | -1.11 | -0.616 | -0.0233 | -0.0399 | -1.45 | -1.52 | -0.553 | 0.343 | -0.875 | 0.505 | -0.985 | 1.35 |
| CGTACAAGGTCAGAGAGGTCAGTGAATGCCGAGT | 6.42 | 5.64 | 3.38 | 4.41 | 0.711 | 5.09 | 4.76 | 4.98 | 1.97 | 3.42 | 3.77 | 4.39 | 1.15 | 1.93 | 3.94 | 6.31 | 12.2 | 5.87 | 1.83 | 5.17 |
| GCTAGTTGGTCAGTAAAAGGTCGCACACCGGTCG | 0.649 | 1.35 | 0.422 | 1.28 | -0.0717 | 2.31 | 0.999 | 2.68 | 0.448 | 2.08 | 0.512 | 1.32 | -0.491 | -0.677 | 1.76 | 2.07 | -0.218 | 2.6 | 0.227 | 2.34 |
| CCTACTGGGGCATCAGGTCATTGATATCAACGTT | 1.51 | 1.23 | 1.04 | 1.47 | -0.819 | 3.15 | 4.22 | 4.7 | 2.26 | 4.13 | 5.37 | 6.32 | 1.29 | 0.377 | 2.41 | 1.8 | 0.7 | 2.41 | 0.207 | 2.36 |
| CGAACGAGGGCATGTGTTGATAGCAAATGCCGAT | 0.387 | 0.273 | -0.286 | 0.11 | -0.807 | 1.05 | 1.15 | 1.14 | 0.0411 | 0.632 | 2.61 | 1.67 | 0.15 | -0.912 | 0.123 | 0.241 | -0.168 | 0.367 | 0.149 | 1.81 |
| GTACCAAGGTGAATAGGTAGTTGATGAGTAGGCG | 0.274 | 0.228 | 0.0287 | 0.0207 | -0.534 | 0.934 | 0.795 | 0.782 | 0.189 | 0.453 | 1.51 | 1.76 | 0.536 | 0.507 | 0.398 | -0.196 | -0.0218 | 0.256 | 0.745 | 1.1 |
| CAAACTAGGTCACCGGAAGGTCAAGGTCCGCATG | 5.96 | 5.56 | 3.66 | 4.58 | 0.998 | 5.83 | 9.82 | 7.78 | 5.66 | 8.09 | 8.67 | 8.88 | 2.07 | 0.589 | 8.45 | 5.6 | 1.49 | 7.28 | 2.79 | 5.37 |
| TTTAGTTGGTCACGGAGGTCACACACGACGGGTA | 3.66 | 3.83 | 3.02 | 3.45 | 1.48 | 4.21 | 4.64 | 4.76 | 2.06 | 3.63 | 3.69 | 5.36 | 1.78 | 1.9 | 3.37 | 4.93 | 1.92 | 4.96 | 2.05 | 4.08 |
